Data taken from PubChem BioAssay (NCI).
The panel holds about 83,000 compounds, 20% with a hit somewhere; the sample as a whole holds those more often.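 Testing used 96-well plates and a 48-hour single-concentration exposure. Example: -40 means 40% of the starting cells died.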 Active and inactive are the calls of the source. Rule for the calls: active = growth percent below 10; inactive = the rest.

Each molecule was assayed on SF-268 CNS (assay: NCI-60 one-dose screen, 48 h (100 = growth as untreated, 0 = no growth, -100 = all killed)). Conditions: 10 µM unless noted.

SMILES	growth
COC(=O)[C@@H](Cc1c[nH]c2ccccc12)NC(=O)/C=C/c1ccccc1	42.9% (inactive)
NNc1ccc(S(N)(=O)=O)cc1	108% (inactive)
COc1ccc(-c2ccc(-c3ccc(C(=N)N)s3)s2)cc1	-61.3% (active)
O=P(O)(O)C(O)(Cc1cccnc1)P(=O)(O)O	104% (inactive)
O=C1OC(/C=C/c2ccccc2)=NC/1=C/c1ccccc1[N+](=O)[O-]	99.7% (inactive)
N/C(=N\O)c1ncc(-c2ccc(C(F)(F)F)cc2)c(NC2CCCCCC2)n1	-89.4% [100 µM] (active)
Cc1cc(Nc2c3ccccc3nc3ccccc23)ccc1NS(C)(=O)=O	37.5% (inactive)
COC(=O)[C@H](Cc1cn(C)cn1)NC(=O)[C@H](CC(C)C)NC(=O)Nc1cc(C(F)(F)F)cc(C(F)(F)F)c1	-92.8% [100 µM] (active)
N=C(N)c1ccc(-c2ccc(-c3cccs3)s2)cc1F	-77.1% (active)
O=C(Nc1cccc(Cl)c1)Nc1ccccc1Cl	91% (inactive)
CCCCCCCCCCCCCC	120% (inactive)
Cc1nn(-c2ccccc2)c2nc3c(nc12)C1=NCCN1C(c1ccc(Cl)cc1)N3 (stereo not drawn)	84.9% (inactive)
COc1cc(OC)c(C(=O)/C=C/c2cccc(OC(C)=O)c2)cc1CC=C(C)C	70.4% (inactive)
C[N+](C)(C)CCCCCCCCCC[N+](C)(C)C	98.2% (inactive)
Cc1cc2nc(CN)[nH]c2cc1C	106% (inactive)
CC(=O)C1CCC2C3CC(C)=C4CC(O)CCC4(C)C3CCC12C (stereo not drawn)	102% (inactive)
N=C(N)c1ccc(-c2ccc(-c3ccco3)o2)cc1F	19.8% (inactive)
N#Cc1ccc(-c2ccc(-c3cccs3)o2)cc1F	70.7% (inactive)
O=C(Nc1cccc(-n2ccc3c(NC(=O)c4ccccc4)nccc32)c1)c1ccc(Cl)c(Cl)c1	-55% (active)

SMILES	growth
COc1ccc2nc3ccccc3c(NCc3ccc(C)cc3)c2c1	48.4% (inactive)
COc1cc(OC)cc(-c2ccc(-c3ccc(C(=N)N)s3)s2)c1	-76.5% (active)
COc1ccc(-c2cc(-c3cc4ccccc4oc3=O)n(-c3ccccc3)n2)cc1	71.1% (inactive)
O=C1c2cccc3cccc(c23)C(=O)N1CCCCCCCCCCN1C(=O)c2cccc3cccc(c23)C1=O	100% (inactive)
O=C(CCCN1CCC(O)(c2ccc(Br)cc2)CC1)c1ccc(F)cc1	83.4% (inactive)
O=C(c1ccc(OCCN2CCCCC2)cc1)c1c(-c2ccc(O)cc2)sc2cc(O)ccc12	84.3% (inactive)
CCCCCc1c(C)[nH]c(/C=C2\N=C(c3ccc[nH]3)C=C2Oc2ccc(OC)cc2)c1C	-83.5% [100 µM] (active)
ClCCn1cnc2c(SCc3ccccc3Cl)ncnc21	31.3% (inactive)
O=C(N/N=C/c1ccc([N+](=O)[O-])o1)c1ccc(O)cc1	12.6% (inactive)
CCS(=O)(=O)Nc1cccc(Nc2c3cccc(C)c3nc3c(C)cccc23)c1OC	20.4% (inactive)
CCN(C(=O)CCl)C(C)(C)C(SSSC(c1ccc(Cl)cc1)C(C)(C)N(CC)C(=O)CCl)c1ccc(Cl)cc1 (stereo not drawn)	91.1% (inactive)
CCOC(=O)C(CCCCC(NC(C)=O)(C(=O)OCC)C(=O)OCC)(NC(C)=O)C(=O)OCC	100% (inactive)
COc1ccc(-n2nc(C(=O)Nc3ccc(F)cc3)nc2-c2cc(OC)c(OC)c(OC)c2)cc1	102% (inactive)
ClC1=NC(Cl)C(Cl)=N/C1=N\c1ncn[nH]1 (stereo not drawn)	33.8% (inactive)
COc1cc2c(cc1OC)-c1cc(OC)c(OC)cc1C(CN(C)C)C2 (stereo not drawn)	39% [100 µM] (inactive)
Oc1ccc(-c2nnc3c4[nH]ccc4ncn23)cc1	103% (inactive)
COc1ccc(/C=N/NC(N)=S)c(OC)n1	109% (inactive)
CC(C)(C)c1cc(C[P+](c2ccccc2)(c2ccccc2)c2ccccc2)cc(C(C)(C)C)c1O	19.4% (inactive)
FC(F)(F)c1cc(-c2nnc3n2N=C(Cl)CS3)cc(C(F)(F)F)c1	115% (inactive)
